About 83,000 compounds went through this panel and 20% of them were active in at least one assay; those are over-represented in the sample as a whole.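 The test compound was applied at a single concentration to cells in 96-well plates for 48 hours, and percent growth was recorded.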 Calls of active or inactive are those of the source. The calls were made as follows: active = growth percent below 10; inactive = the rest.
Tests used:
Experiment in all cases: NCI-60 one-dose screen, 48 h (100 = growth as untreated, 0 = no growth, -100 = all killed)
Settings in all cases: 10 µM
NCI-H23 lung = tested on: NCI-H23 lung
NCI-H322M lung = tested on: NCI-H322M lung
NCI-H460 lung = tested on: NCI-H460 lung
HOP-92 NSCLC = tested on: HOP-92 NSCLC
NCI-H522 lung = tested on: NCI-H522 lung
A549/ATCC NSCLC = tested on: A549/ATCC NSCLC
786-0 renal = tested on: 786-0 renal
HOP-62 NSCLC = tested on: HOP-62 NSCLC
COLO 205 colon = tested on: COLO 205 colon
NCI-H226 lung = tested on: NCI-H226 lung

Measured: growth

CC1CCCCN1C(=S)Nc1ccc(S(=O)(=O)N2CCCCC2)cc1 (centres undefined)
inactive: NCI-H23 lung 104% | NCI-H322M lung 118% | NCI-H460 lung 97.1% | HOP-92 NSCLC 63.1% | NCI-H522 lung 73% | A549/ATCC NSCLC 101% | 786-0 renal 92.6%

CC(=O)c1c[nH]c2ccccc12
inactive: NCI-H23 lung 106% | NCI-H322M lung 101% | HOP-62 NSCLC 95.8% | NCI-H460 lung 113% | NCI-H522 lung 92.9% | A549/ATCC NSCLC 103% | 786-0 renal 103% | COLO 205 colon 119%

NNc1ccccc1C(=O)O
inactive: NCI-H23 lung 111% | NCI-H322M lung 128% | HOP-62 NSCLC 104% | NCI-H460 lung 110% | HOP-92 NSCLC 98.1% | A549/ATCC NSCLC 109% | 786-0 renal 113% | COLO 205 colon 107%

CCCCC1(CC)COC(CCC)OC1 (centres undefined)
inactive: NCI-H23 lung 111% | NCI-H322M lung 117% | HOP-62 NSCLC 95.9% | NCI-H460 lung 115% | HOP-92 NSCLC 79.7% | A549/ATCC NSCLC 103% | COLO 205 colon 114%

O=C(Cc1nc2ccc([N+](=O)[O-])cc2nc1CC(=O)c1cccnc1)c1cccnc1
inactive: NCI-H23 lung 52.7% | NCI-H322M lung 51% | HOP-62 NSCLC 25.6% | NCI-H460 lung 48.1% | HOP-92 NSCLC 69.8% | NCI-H522 lung 18.5% | A549/ATCC NSCLC 64.8% | 786-0 renal 15.8% | COLO 205 colon 121%

O=[N+]([O-])c1ccc(N=Nc2ccc(O)c3ccccc23)cc1
inactive: NCI-H322M lung 79.3% | HOP-62 NSCLC 75.2% | NCI-H460 lung 30.9% | HOP-92 NSCLC 10.8% | A549/ATCC NSCLC 71.1% | COLO 205 colon 88.5%
active: NCI-H23 lung 6.51% | NCI-H522 lung -14.2%

O=C(NCCNC(=O)c1ccc(Cl)cc1Cl)c1ccc(Cl)cc1Cl
inactive: NCI-H23 lung 114% | NCI-H322M lung 113% | HOP-62 NSCLC 87.6% | NCI-H460 lung 105% | HOP-92 NSCLC 71.8% | A549/ATCC NSCLC 104% | 786-0 renal 107% | COLO 205 colon 129%

CCOc1ccc(Br)cc1/C=N\N=C\c1cc(Br)ccc1OCC
inactive: NCI-H226 lung 97.6% | NCI-H322M lung 111% | HOP-62 NSCLC 108% | NCI-H460 lung 103% | HOP-92 NSCLC 92.2% | NCI-H522 lung 104% | A549/ATCC NSCLC 104% | 786-0 renal 105% | COLO 205 colon 119%

FC(F)(F)c1ccc2c(c1)N(CCCN1CCN(C3CC3)CC1)c1ccccc1S2
inactive: NCI-H23 lung 27% | NCI-H322M lung 112% | HOP-62 NSCLC 95.7% | NCI-H460 lung 24.4% | HOP-92 NSCLC 51.1% | NCI-H522 lung 28.7% | A549/ATCC NSCLC 67.3% | 786-0 renal 63.9% | COLO 205 colon 79.9%

O=C(O)c1ccc(S(=O)(=O)O)cc1
inactive: NCI-H23 lung 101% | NCI-H322M lung 98.8% | HOP-62 NSCLC 99.3% | NCI-H460 lung 109% | HOP-92 NSCLC 76.3% | A549/ATCC NSCLC 91.5% | 786-0 renal 89.7%

CC(=O)OCCO
inactive: NCI-H23 lung 108% | NCI-H322M lung 102% | HOP-62 NSCLC 109% | NCI-H460 lung 111% | NCI-H522 lung 111% | A549/ATCC NSCLC 99.2% | 786-0 renal 101% | COLO 205 colon 107%

COc1ccc(OC)c(/C=C2\CCc3ccccc3C2=O)c1
inactive: NCI-H23 lung 62.7% | NCI-H322M lung 70% | NCI-H460 lung 13.9% | HOP-92 NSCLC 45.2% | NCI-H522 lung 22.5% | A549/ATCC NSCLC 42.6% | 786-0 renal 46.9%

NCCCN
inactive: NCI-H23 lung 112% | NCI-H322M lung 108% | HOP-62 NSCLC 99.4% | NCI-H460 lung 108% | HOP-92 NSCLC 103% | NCI-H522 lung 105% | A549/ATCC NSCLC 105% | 786-0 renal 104% | COLO 205 colon 122%

O=C(O)C(O)c1ccccc1 (centres undefined)
inactive: NCI-H23 lung 101% | NCI-H322M lung 99.6% | HOP-62 NSCLC 116% | NCI-H460 lung 107% | NCI-H522 lung 103% | A549/ATCC NSCLC 105% | 786-0 renal 98.8% | COLO 205 colon 109%

CC(=O)c1ccc(N=C(C#N)C2=C(O)c3ccccc3C2=O)cc1
inactive: NCI-H23 lung 104% | NCI-H322M lung 100% | HOP-62 NSCLC 100% | NCI-H460 lung 101% | NCI-H522 lung 78.6% | 786-0 renal 103% | COLO 205 colon 111%

O=C(O)c1ccccc1NCc1ccco1
inactive: NCI-H23 lung 90.9% | NCI-H322M lung 102% | HOP-62 NSCLC 95.7% | NCI-H460 lung 102% | HOP-92 NSCLC 108% | A549/ATCC NSCLC 102% | 786-0 renal 97.2% | COLO 205 colon 126%

O=[N+]([O-])c1ccccc1S(=O)c1ccccc1[N+](=O)[O-]
inactive: NCI-H23 lung 95.9% | NCI-H322M lung 95.5% | HOP-62 NSCLC 108% | NCI-H460 lung 105% | HOP-92 NSCLC 76.2% | A549/ATCC NSCLC 101% | 786-0 renal 111% | COLO 205 colon 106%

N#CSc1cc(S(N)(=O)=O)ccc1N
inactive: NCI-H23 lung 104% | NCI-H322M lung 114% | HOP-62 NSCLC 104% | NCI-H460 lung 114% | HOP-92 NSCLC 135% | A549/ATCC NSCLC 102% | COLO 205 colon 113%

Cc1cc2ccccc2c(O)c1C#N
inactive: NCI-H23 lung 91.1% | NCI-H322M lung 119% | HOP-62 NSCLC 85.5% | NCI-H460 lung 107% | A549/ATCC NSCLC 107% | COLO 205 colon 112%

O=C(O)CCC(NC(=O)OCc1ccccc1)C(=O)O (centres undefined)
inactive: NCI-H23 lung 101% | NCI-H322M lung 98.6% | NCI-H460 lung 111% | HOP-92 NSCLC 95.9% | NCI-H522 lung 99.6% | 786-0 renal 104% | COLO 205 colon 113%

NCCC(=O)c1ccc(Cl)cc1
inactive: NCI-H23 lung 99.8% | NCI-H322M lung 102% | HOP-62 NSCLC 91% | NCI-H460 lung 107% | NCI-H522 lung 100% | A549/ATCC NSCLC 111% | 786-0 renal 105% | COLO 205 colon 106%

Cn1cnc2nc(Cl)nc(Cl)c21
inactive: NCI-H23 lung 40.6% | NCI-H322M lung 34.1% | HOP-92 NSCLC 31.3% | A549/ATCC NSCLC 17.2%
active: HOP-62 NSCLC 8.69% | NCI-H460 lung -9.25% | 786-0 renal 4.6% | COLO 205 colon -29.3%

O=C(NCc1ccco1)Nc1c(Cl)cc(Cl)cc1Cl
inactive: NCI-H23 lung 104% | NCI-H322M lung 106% | HOP-62 NSCLC 97.3% | NCI-H460 lung 103% | HOP-92 NSCLC 79.6% | A549/ATCC NSCLC 102% | 786-0 renal 97.2% | COLO 205 colon 107%

CC(C)=NNC(N)=S
inactive: NCI-H23 lung 77.7% | NCI-H322M lung 104% | NCI-H460 lung 83.4% | HOP-92 NSCLC 85.8% | NCI-H522 lung 88% | A549/ATCC NSCLC 92.6% | 786-0 renal 104% | COLO 205 colon 83.5%

NC(=S)N/N=C/c1ccc(N)cc1
inactive: NCI-H23 lung 89.5% | NCI-H322M lung 99.4% | HOP-62 NSCLC 97% | NCI-H460 lung 106% | HOP-92 NSCLC 89.1% | NCI-H522 lung 92.3% | A549/ATCC NSCLC 76% | 786-0 renal 99.9% | COLO 205 colon 110%

CC(C)CCOC(=O)c1ccccc1
inactive: NCI-H23 lung 106% | NCI-H322M lung 95.6% | NCI-H460 lung 106% | HOP-92 NSCLC 101% | NCI-H522 lung 104% | A549/ATCC NSCLC 102% | 786-0 renal 99.8% | COLO 205 colon 105%

O=C1OC(=O)C2C1C1(Cl)C(Cl)=C(Cl)C2(Cl)C2C(=O)OC(=O)C21 (centres undefined)
inactive: NCI-H23 lung 101% | NCI-H322M lung 107% | HOP-62 NSCLC 104% | NCI-H460 lung 107% | 786-0 renal 102% | COLO 205 colon 93.9%

O=[N+]([O-])c1ccccc1N=Nc1ccc(O)cc1O
inactive: NCI-H23 lung 103% | NCI-H322M lung 107% | HOP-62 NSCLC 106% | NCI-H460 lung 115% | HOP-92 NSCLC 112% | A549/ATCC NSCLC 106% | 786-0 renal 108% | COLO 205 colon 102%

CC1=CC(C)(C)NC(=S)N1c1ccc(S(=O)(=O)O)c2cccc(S(=O)(=O)O)c12
inactive: NCI-H23 lung 101% | NCI-H322M lung 127% | HOP-62 NSCLC 99.5% | NCI-H460 lung 110% | A549/ATCC NSCLC 106% | 786-0 renal 112%

Nc1nc(OCc2ccccc2)c2[nH]cnc2n1
inactive: NCI-H23 lung 93.6% | NCI-H322M lung 118% | HOP-62 NSCLC 100% | NCI-H460 lung 107% | NCI-H522 lung 86.5% | A549/ATCC NSCLC 105% | 786-0 renal 87.1% | COLO 205 colon 114%

CC1C(=O)c2ccccc2CC1C(=O)O (centres undefined)
inactive: NCI-H23 lung 96.8% | NCI-H322M lung 99.5% | HOP-62 NSCLC 105% | NCI-H460 lung 122% | HOP-92 NSCLC 101% | A549/ATCC NSCLC 93.8% | 786-0 renal 110% | COLO 205 colon 105%

CNc1nc(NC)c2cn[nH]c2n1
inactive: NCI-H23 lung 104% | NCI-H322M lung 116% | HOP-62 NSCLC 104% | NCI-H460 lung 109% | HOP-92 NSCLC 84.9% | 786-0 renal 101% | COLO 205 colon 95.6%

O=[N+]([O-])c1ccc(-c2ncc(-c3ccc(Br)cc3)o2)cc1
inactive: NCI-H23 lung 93.7% | NCI-H322M lung 110% | HOP-62 NSCLC 114% | NCI-H460 lung 73.4% | A549/ATCC NSCLC 30.5% | 786-0 renal 97.3% | COLO 205 colon 134%
active: NCI-H522 lung -2.2%

O=[N+]([O-])c1ccc(S(=O)(=O)NN=C2CCCCC2)cc1
inactive: NCI-H23 lung 104% | NCI-H322M lung 108% | HOP-62 NSCLC 99.5% | NCI-H460 lung 121% | HOP-92 NSCLC 96.7% | A549/ATCC NSCLC 93.9% | 786-0 renal 103% | COLO 205 colon 102%

O=C(O)/C=C/c1ccc2c(c1)CCC2
inactive: NCI-H23 lung 113% | HOP-62 NSCLC 94.6% | NCI-H460 lung 103% | A549/ATCC NSCLC 106% | 786-0 renal 101% | COLO 205 colon 105%

Reference: PubChem BioAssay (NCI)
